Source: PubChem BioAssay AID720697 (Broad Institute, 2013)
Measured potencies and affinities stand elsewhere. Records with an inconclusive call do not appear. Unmarked numbers belong to inactive results. Activity calls are given as the source filed them.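 The calls were made as follows: active = signal loss with fitted half-maximal concentration at or below twice the top valid tested dose in every test run; inconclusive = runs disagree, flat 30 to 70% signal loss, or poor fit; inactive = all runs flat, opposite direction, or potency beyond limit.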

Assay: HEK293T cytotoxicity, dose response, cytotoxicity control for miR-122 modulator project, cell-based, inhibitor set, cherry-pick, set 2 (AID 720697);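 also: 0% = median of neutral control wells and -100% = MG132 positive control wells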
Conditions: HEK293T viability, CellTiter-Glo luminescence, 48 h; series mostly up to 26 µM

With `NS(=O)(=O)c1ccc(Nc2nc(-c3cccnc3)cs2)cc1` as the compound, how does the activity change, negative = cytotoxicity read?
Its activity change, negative = cytotoxicity is 34% [at 6 µM].

Which outcome does the source give for `Cc1cc(C)cc(Oc2ccc(NC(=O)C3CC=CCC3C(=O)O)cc2)c1` (stereo not drawn) here?
Its outcome is “inactive”.

With `CN1C(=O)c2cc(NC(=O)c3ccc(C(F)(F)F)cc3)ccc2OC[C@@H]2O[C@@H](CC(=O)NCc3ccc4c(c3)OCO4)CC[C@@H]21` as the compound, how does the outcome read?
Its outcome is “inactive”.

Which outcome does the source give for `CCOc1cc(C(=O)NC(C)COC)cc(OCC)c1OCC` (stereo not drawn) here?
The outcome was “inactive”.

Which outcome does the source give for `COc1ccc(NC(=O)COC(=O)CCCc2c[nH]c3ccccc23)cc1` here?
Its outcome is “inactive”.

With `Cc1ccc(-c2nnn(CC(=O)N(CC(=O)NCC3CCCO3)c3ccccc3)n2)o1` (stereo not drawn) as the compound, how does the outcome read?
Its outcome is “inactive”.

Which outcome does the source give for `CCCNC(=O)C[C@@H]1CC[C@H]2[C@@H](COc3ccc(NC(=O)c4ccc(C(F)(F)F)cc4)cc3C(=O)N2C)O1` here?
Its outcome is “inactive”.

Which activity change, negative = cytotoxicity does the source give for `N#Cc1ccc(C(=O)Nc2ccc(N3CCN(C(=O)c4ccco4)CC3)cc2)c(F)c1` here?
The activity change, negative = cytotoxicity was -30.3% [at 6 µM].

With `C[C@@H]1CN([C@@H](C)CO)S(=O)(=O)c2ccc(C3=CCCC3)cc2O[C@@H]1CN(C)C(=O)c1ccc(F)cc1` as the compound, how does the outcome read?
The outcome was “inactive”.

With `COCC(=O)N(C)C[C@H]1Oc2cc(-c3ccc(C#N)cc3)ccc2S(=O)(=O)N([C@H](C)CO)C[C@H]1C` as the compound, how does the outcome read?
The outcome was “inactive”.

With `COC(=O)C[C@H]1CC[C@@H]2[C@@H](COc3ccc(NC(=O)Nc4ccc(Cl)cc4)cc3C(=O)N2C)O1` as the compound, how does the outcome read?
The outcome was “inactive”.

With `CN1C(=O)c2cc(NC(=O)c3ccc4c(c3)OCO4)ccc2OC[C@H]2O[C@H](CC(=O)O)CC[C@@H]21` as the compound, how does the outcome read?
The outcome was “inactive”.

Which outcome does the source give for `CCCNC(=O)N1[C@H](CNC(=O)c2ccc(F)cc2)[C@H](c2ccccc2)[C@@H]1CO` here?
Its outcome is “inactive”.
